Data taken from PubChem BioAssay (Tox21).
“And” between values parts separate entries of the source, which are not always exact repeats. Identical values can stand only once. Inconclusive results are not listed. A call without a number means that no potency is given here. More than one record can exist for a structure, and the calls need not agree. The source made the active and inactive calls. Unless noted, the call rests on the fitted dose curve; in most records, active means well fitted curve in the direction sought with a large enough effect in the repeat runs; inconclusive means weak or mixed curves; inactive means no such curve, though single readings can be large; an effect the other way counts as inactive or inconclusive.

Assays:
[1] = qHTS assay to identify small molecule antagonists of the androgen receptor (AR) signaling pathway using the MDA cell line in the presence of 0.5 nM R1881 - cell viability counter screen (AID 1259242); further: nearly all actives have a fitted effect of over 45% in size; further: potency means the concentration at half of the fitted maximal effect
Method in brief: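 Live-cell protease activity was measured by CellTiter-Fluor fluorescence after 30 min. Before that, MDA-kb2 MMTV-luciferase cells had 16 hr at 37C without CO2, exposed to test compounds and 0.5 nM R1881 final.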

[2] = target: Estrogen receptor (Homo sapiens) (UniProt P03372); test: qHTS assay to identify small molecule antagonists of the estrogen receptor alpha (ER-alpha) signaling pathway using the BG1 cell line in the presence of 0.1 nM 17-beta-estradiol (AID 1259244); further: nearly all actives have a fitted effect of over 50% in size
Method in brief: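 Luciferase luminescence (ONE-Glo, 30 min at room temperature) was read after 22 hr at 37C exposure to compounds plus 17beta-estradiol at 0.1 nM final. Cells were VM7Luc4E2 with endogenous ER-alpha and an ERE-driven luciferase, pre-cultured 5 days in hormone-depleted medium.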

[3] = qHTS assay to identify small molecule HDAC inhibitors - cell viability counter screen (AID 1259365); further: series mostly up to about 92 µM; nearly all actives have a fitted effect of over 50% in size
Method in brief: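 Cytotoxicity was gauged in wild-type HCT-116 cells after a brief 2hr treatment with DMSO-dissolved compounds at 37C and 5% CO2, using CellTiter-Glo luminescence developed for 30min at room temperature.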

[4] = qHTS assay to identify small molecule agonists of the sonic hedgehog signaling (Shh) pathway - cell viability counter screen (AID 1259366); further: nearly all actives have a fitted effect of over 50% in size; further: potency means the concentration at half of the fitted maximal effect
Method in brief: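 Stable Gli1-Luc NIH/3T3 clone, 2,000 cells/well. Compound exposure 24hr at 37C. Read-out: CellTiter-Fluor fluorescence.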

[5] = qHTS assay to identify small molecule agonists of the sonic hedgehog signaling (Shh) pathway (AID 1259368; calls by dose curve;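 further: NIH/3T3-derived 3T3Gli1-Luc cells carrying a stable Gli1-driven firefly luciferase reporter; series mostly up to about 92 µM; nearly all actives have a fitted effect of over 15% in size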)
Method in brief: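 Luminescence was read after 30 min at room temperature with luciferase reagent. Before that, 3T3Gli1-Luc cells (NIH/3T3 clone, stable Gli1-Luc reporter; 2,000/well) were exposed to compounds for 24 hr at 37C, 5% CO2, compounds being added 4 hr post-plating.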

[6] = qHTS assay to identify small molecule agonists of the androgen receptor (AR) signaling pathway in the presence of an antagonist - cell viability counter screen (AID 1259379); further: nearly all actives have a fitted effect of over 25% in size; further: potency means the concentration at half of the fitted maximal effect
Method in brief: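 Cytotoxicity counter-screen run in the same wells as the nilutamide-challenged (3.0 µM final) AR agonist assay in MDA-kb2 cells. Compounds tested at 15 concentrations for 16 h, 37 °C without CO2; CellTiter-Fluor fluorescence read.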

[7] = qHTS assay to identify small molecule agonists of the estrogen receptor beta (ER-beta) signaling pathway - cell viability counter screen (AID 1259380); further: nearly all actives have a fitted effect of over 30% in size; further: potency means the concentration at half of the fitted maximal effect
Method in brief: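 Cell viability counter screen: CellTiter-Glo luminescence (30 min, room temperature) measured in the same wells as the beta-lactamase readout, after 16 hr compound exposure at 37C of ER-beta-bla HEK293T cells in 2% charcoal-stripped FBS medium.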

[8] = qHTS assay to identify small molecule antagonists of the estrogen receptor beta (ER-beta) signaling pathway - cell viability counter screen (AID 1259382); further: nearly all actives have a fitted effect of over 55% in size; further: potency means the concentration at half of the fitted maximal effect
Method in brief: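 Cytotoxicity was measured in the same wells by CellTiter-Glo luminescence after 30 min at room temperature. Cells were ER-beta-bla HEK293T in charcoal-stripped serum, given compound together with 1 nM E2 and incubated 16 h at 37C.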

[9] = qHTS assay to identify small molecule agonists of the estrogen receptor alpha (ER-alpha) signaling pathway in the presence of an antagonist - cell viability counter screen (AID 1259386); further: nearly all actives have a fitted effect of over 30% in size; further: potency means the concentration at half of the fitted maximal effect
Method in brief: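 Compounds tested at 15 concentrations for 22 h at 37C alongside 10.0nM (final) ICI-182,780 antagonist, in VM7Luc4E2 cells grown in phenol red-free, charcoal-stripped medium. Viability read by CellTiter-Fluor fluorescence after 1 h reagent incubation.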

[10] = qHTS assay to identify small molecule phospholipidosis (PLD) inducers (AID 1259344; active means well fitted curve in the direction sought with a large enough effect; an effect the other way counts as inactive or inconclusive)
Method in brief: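 Read-out is LipidTOX Red fluorescence (ex 595/em 615) imaged in HepG2 cells after 24 h compound exposure at 37 C, with Hoechst nuclear counterstain (ex 352/em 461) allowing per-cell normalisation.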

[11] = qHTS assay to identify small molecule HDAC inhibitors (AID 1259364); further: top concentration of the series differs between compounds; nearly all actives have a fitted effect of over 45% in size
Method in brief: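 Luminescence read after 30 min room-temperature HDAC-Glo incubation measures cellular class I/II HDAC activity. Compounds were applied for 2 hr at 37 C to HCT-116 wild-type cells seeded the day before.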

[12] = qHTS assay to identify small molecule antagonists of the sonic hedgehog signaling (Shh) pathway - cell viability counter screen (AID 1259367); further: nearly all actives have a fitted effect of over 55% in size
Method in brief: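 Fluorescence read-out (CellTiter-Fluor, 1 hr at 37C) taken after 23 hr compound treatment of 3T3 Gli1-Luc cells stimulated with conditioned medium. Cells were seeded at 2,000 per well and pre-incubated 4 hr.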

[13] = qHTS assay to identify small molecule antagonists of the sonic hedgehog signaling (Shh) pathway (AID 1259369; calls by dose curve; further: nearly all actives have a fitted effect of over 45% in size; further: potency means the concentration at half of the fitted maximal effect)
Method in brief: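 Antagonist mode: compound added to 3T3 Gli1-Luc cells followed by conditioned-medium stimulation, 24 h at 37 C, 5% CO2. Inhibition taken as loss of Gli1-driven luciferase luminescence.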

[14] = qHTS assay to identify small molecule agonists or antagonists of the thyroid stimulating hormone receptor (TSHR) signaling pathway - wild type cell line counter screen (AID 1259384; calls by dose curve)
Method in brief: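 Wild-type Hek293 cells, 800/well, 18 h at 37C, then compound with Ro20-1724 for 30 min RT. cAMP by HTRF (cAMP-d2/anti-cAMP cryptate), 1 h RT, fluorescence read. 15 concentrations, triplicates.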

[15] = target: Thyrotropin receptor (Homo sapiens) (UniProt P16473); test: qHTS assay to identify small molecule antagonists of the thyroid stimulating hormone receptor (TSHR) signaling pathway (AID 1259385; calls by dose curve; further: nearly all actives have a fitted effect of over 20% in size)
Method in brief: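 TSHR-HEK293 cells (800/well) plated 18 h, then compounds with Ro20-1724 and TSH at 1.5 ng/mL final, 30 min at room temperature. cAMP quantified by HTRF (cAMP-d2/anti-cAMP-cryptate, 1 h); 15 concentrations in triplicate.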

[16] = target: Estrogen receptor beta (Homo sapiens) (UniProt Q92731); test: qHTS assay to identify small molecule agonists of the estrogen receptor beta (ER-beta) signaling pathway (AID 1259377; active means well fitted activation curve with a large enough effect in the signal ratio in the repeat runs, not every such curve was filed as active; the % refers to the signal ratio)
Method in brief: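 Measured by fluorescence intensity from a B/G FRET beta-lactamase substrate (2 h, room temperature) in ER-beta-UAS-bla HEK293T cells treated with DMSO-dissolved compounds for 16 hr at 37C and 5% CO2.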

[17] = target: Estrogen receptor beta (Homo sapiens) (UniProt Q92731); test: qHTS assay to identify small molecule antagonists of the estrogen receptor beta (ER-beta) signaling pathway (AID 1259378; active means well fitted inhibition curve with a large enough effect in the signal ratio in the repeat runs, not every such curve was filed as active; the % refers to the signal ratio; further: potency means the concentration at half of the fitted maximal effect)
Method in brief: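 ER-beta-UAS-bla HEK293T cells in 2% charcoal-stripped FBS medium treated with compound plus 1nM final 17-beta-estradiol for 16 hr at 37C. Beta-lactamase reporter read by FRET substrate fluorescence after 2 hours at room temperature.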

[18] = target: Estrogen receptor (Homo sapiens) (UniProt P03372); test: qHTS assay to identify small molecule agonists of the estrogen receptor alpha (ER-alpha) signaling pathway in the presence of an antagonist (AID 1259383; calls by dose curve; further: nearly all actives have a fitted effect of over 15% in size; further: potency means the concentration at half of the fitted maximal effect; on activation: top concentration of the series differs between compounds)
Method in brief: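 Agonist-mode confirmation run in the presence of 10.0nM (final) ICI-182,780 antagonist. The reporter was ERE-driven luciferase in VM7Luc4E2 cells, grown in charcoal-stripped serum. Cells were exposed to 15-concentration compound series for 22hr, then ONE-Glo luminescence was read.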

Sequence of Estrogen receptor beta (Homo sapiens) (Q92731 whole entry, looked up): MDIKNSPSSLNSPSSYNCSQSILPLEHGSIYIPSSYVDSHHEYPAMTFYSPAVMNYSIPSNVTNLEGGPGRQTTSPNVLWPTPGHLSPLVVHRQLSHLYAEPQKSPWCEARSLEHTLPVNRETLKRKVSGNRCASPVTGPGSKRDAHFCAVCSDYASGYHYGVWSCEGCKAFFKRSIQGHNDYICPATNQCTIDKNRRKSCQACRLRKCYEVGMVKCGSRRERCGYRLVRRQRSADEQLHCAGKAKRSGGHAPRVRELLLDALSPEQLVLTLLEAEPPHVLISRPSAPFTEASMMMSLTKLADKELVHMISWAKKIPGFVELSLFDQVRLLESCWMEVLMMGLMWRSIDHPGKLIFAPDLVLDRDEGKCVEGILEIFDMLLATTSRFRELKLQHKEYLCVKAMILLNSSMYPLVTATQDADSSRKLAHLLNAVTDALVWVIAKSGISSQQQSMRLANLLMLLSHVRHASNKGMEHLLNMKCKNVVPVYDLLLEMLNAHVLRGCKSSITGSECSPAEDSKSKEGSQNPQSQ
Sequence of Estrogen receptor (Homo sapiens) (P03372 whole entry, looked up): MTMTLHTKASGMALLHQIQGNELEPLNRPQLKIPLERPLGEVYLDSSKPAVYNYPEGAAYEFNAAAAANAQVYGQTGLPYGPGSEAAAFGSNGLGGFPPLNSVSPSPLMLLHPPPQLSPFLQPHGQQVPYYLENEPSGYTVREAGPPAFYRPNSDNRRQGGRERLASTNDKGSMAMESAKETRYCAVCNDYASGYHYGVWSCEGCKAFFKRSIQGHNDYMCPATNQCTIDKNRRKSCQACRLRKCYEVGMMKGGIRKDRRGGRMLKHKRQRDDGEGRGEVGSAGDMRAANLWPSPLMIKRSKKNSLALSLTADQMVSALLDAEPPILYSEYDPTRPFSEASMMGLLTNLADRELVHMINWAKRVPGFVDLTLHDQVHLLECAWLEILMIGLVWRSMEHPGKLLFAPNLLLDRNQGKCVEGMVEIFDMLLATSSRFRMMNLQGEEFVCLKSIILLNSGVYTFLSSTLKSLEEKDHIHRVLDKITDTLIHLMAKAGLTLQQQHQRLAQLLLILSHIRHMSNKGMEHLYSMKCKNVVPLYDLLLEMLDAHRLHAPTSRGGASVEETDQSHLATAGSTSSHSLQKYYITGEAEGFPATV
Sequence of Thyrotropin receptor (Homo sapiens) (P16473 whole entry, looked up): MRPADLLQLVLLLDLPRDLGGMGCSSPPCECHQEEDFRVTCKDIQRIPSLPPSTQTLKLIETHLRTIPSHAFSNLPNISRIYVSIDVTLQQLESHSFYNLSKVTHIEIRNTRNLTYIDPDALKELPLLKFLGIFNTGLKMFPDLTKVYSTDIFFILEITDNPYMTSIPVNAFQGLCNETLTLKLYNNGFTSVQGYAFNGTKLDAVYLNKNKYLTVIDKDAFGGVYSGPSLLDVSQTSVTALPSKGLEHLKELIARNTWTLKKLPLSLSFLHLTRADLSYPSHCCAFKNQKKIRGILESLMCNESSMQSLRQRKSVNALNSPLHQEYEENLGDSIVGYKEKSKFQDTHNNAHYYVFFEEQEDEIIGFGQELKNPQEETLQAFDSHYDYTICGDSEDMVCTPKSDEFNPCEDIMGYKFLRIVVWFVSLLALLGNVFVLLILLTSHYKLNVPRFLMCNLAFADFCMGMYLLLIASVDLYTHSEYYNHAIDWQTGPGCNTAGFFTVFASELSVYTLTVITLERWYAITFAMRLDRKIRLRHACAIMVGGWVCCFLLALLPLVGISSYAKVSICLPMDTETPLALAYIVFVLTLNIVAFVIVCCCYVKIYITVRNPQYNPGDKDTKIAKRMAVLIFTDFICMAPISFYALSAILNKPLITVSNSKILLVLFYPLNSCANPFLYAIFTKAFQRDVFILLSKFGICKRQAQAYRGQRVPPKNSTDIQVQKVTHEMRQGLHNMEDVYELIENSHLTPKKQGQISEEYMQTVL

SMILES	Potency [1]	Potency [2]	outcome [3]	Potency [4]	Potency [5]	Potency [6]	Potency [7]	Potency [8]	Potency [9]	Potency [10]	Potency [11]	Potency [12]	Potency [13]	Potency [14]	Potency [15]	Potency [16]	Potency [17]	Potency [18]
Nc1cc(Cl)c(N)c(Cl)c1	inactive	inactive	inactive	inactive	inactive	inactive	inactive	inactive	inactive									
CCCCCCCCCCC(CO)CCCCCCCC (stereo not given)	inactive		inactive	inactive	inactive	inactive	inactive	inactive	inactive	inactive	inactive	inactive	inactive	inactive	inactive			
Cc1ccc2c(c1)C(=O)OC2=O	inactive		inactive	inactive	inactive	inactive	inactive	inactive	inactive			inactive	inactive			inactive	inactive	
CC1(C)OC(=O)NC1=O	inactive		inactive	inactive	inactive	inactive	inactive	inactive	inactive	inactive	inactive		inactive	inactive	inactive			
CC(C)(Oc1ccc(Cl)cc1)C(=O)O	inactive		inactive	inactive	inactive	inactive	inactive	inactive	inactive	inactive		inactive	inactive	inactive	inactive			
C=C[C@H]1CN2CC[C@H]1C[C@@H]2[C@@H](O)c1ccnc2ccc(OC)cc12	inactive		inactive	inactive		inactive	inactive	inactive	inactive	inactive		inactive						
COc1ccc(-c2coc3cc(O)cc(O)c3c2=O)cc1	54.9 µM (active) and inactive	inactive	inactive	inactive	inactive	inactive	38.6 µM (active)	inactive	inactive				17.4 µM (active) and inactive	inactive	inactive			21.9 µM (active) and 9.69 µM (active)
CC/C(=C(/CC)c1ccc(O)cc1)c1ccc(O)cc1	inactive		inactive	inactive		60.6 µM (active) and inactive	60.6 µM (active) and 61.1 µM (active)	60.6 µM (active) and inactive	inactive	inactive				inactive	inactive			
C=CC(C)(O)CCC=C(C)C (stereo not given)	inactive		inactive	inactive	inactive	inactive	inactive	inactive	inactive			inactive	inactive	inactive	inactive	inactive	inactive	
CC(C)(C)c1cccc(C(C)(C)C)c1O	inactive	inactive	inactive	inactive	inactive	inactive	inactive	inactive	inactive			inactive		inactive	inactive			inactive
Nc1ccc(N)c(Cl)c1	inactive		inactive	61 µM (active)	inactive	inactive	61 µM (active) and 61.1 µM (active)	68.5 µM (active) and 61.1 µM (active)	61.1 µM (active)		inactive		15.4 µM (active)					
CC(C)[C@@H]1CC[C@@H](C)CC1=O	inactive		inactive	inactive	inactive	inactive	inactive	inactive	inactive	inactive		inactive	24.3 µM (active) and inactive	inactive	inactive			
Cc1ccc(C)c(O)c1	inactive		inactive	inactive	inactive	inactive	inactive	inactive	inactive		inactive	inactive	inactive	inactive	inactive			
Nc1ccc2c(O)cc(S(=O)(=O)O)cc2c1			inactive		inactive	inactive	15.4 µM (active)	inactive	48.6 µM (active) and 21.7 µM (active)				inactive	inactive	inactive	inactive	2.73 µM (active)	
O=C(CCCN1CCC(O)(c2ccc(Cl)cc2)CC1)c1ccc(F)cc1	inactive		inactive	68.6 µM (active) and inactive	inactive	68.6 µM (active) and inactive	21.7 µM (active) and 23.7 µM (active)		inactive			inactive	inactive	inactive	inactive	inactive	inactive	
